Results from the supplement of paper PMC7411054.
Where a name gives a salt, the structure may show the parent alone.

What was measured:
Assay in all cases: lowest phenotypically active concentration; higher = less potent
Settings in all cases: treatment time: 24 h
[1] = test system: A549-CANX-COX4
Method in brief: (§1)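 The reporter lines, fifteen in total and built by gene editing in A549, HepG2 and WPMY1 cells, used BFP for segmentation alongside GFP and RFP/FusionRed markers. Each was treated at 0.3, 1, 3 or 9 µM for 24 h in four wells and then imaged live, with live-cell features normalised to solvent control wells. Deviation meant ≥3 of 4 wells beyond the 95th percentile of control Euclidean distances; reproducibility meant a median replicate Pearson correlation above the 95th percentile of non-replicates. Only conditions meeting both were scored as phenotypically active.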

[2] = test system: HepG2-ACTB-RAB5A
Method in brief: as §1

[3] = test system: HepG2-CANX-COX4
Method in brief: as §1

[4] = test system: HepG2-GM130-SQSTM1
Method in brief: as §1

[5] = test system: WPMY1-GM130-SQSTM1
Method in brief: as §1

[6] = test system: WPMY1-TUBA1B-RELA
Method in brief: as §1

[7] = test system: HepG2-TP53BP1-CLTA
Method in brief: as §1

[8] = test system: WPMY1-TP53BP1-CLTA
Method in brief: as §1

[9] = test system: HepG2-TUBA1B-RELA
Method in brief: as §1

[10] = test system: A549-TP53BP1-CLTA
Method in brief: as §1

SMILES | lowest phenotypically active concentration [1] | lowest phenotypically active concentration [2] | lowest phenotypically active concentration [3] | lowest phenotypically active concentration [4] | lowest phenotypically active concentration [5] | lowest phenotypically active concentration [6] | lowest phenotypically active concentration [7] | lowest phenotypically active concentration [8] | lowest phenotypically active concentration [9] | lowest phenotypically active concentration [10]
O=c1cc(-c2ccccc2)oc2c(O)c(O)ccc12 [7,8-Dihydroxyflavone] | 9 µM | 9 µM | 9 µM | 9 µM | 9 µM | 9 µM |  |  |  | 
N#C/C(=C/c1ccc(O)c(O)c1)C(=O)NCCCCc1ccccc1 | 9 µM | 9 µM | 9 µM | 9 µM | 9 µM | 9 µM | 9 µM | 9 µM |  | 
CCCCOc1c(C(=O)c2c(F)cc(C)cc2F)cnc2[nH]ncc12 | ≤ 0.3 µM | 3 µM |  | 9 µM |  | 3 µM | 3 µM |  | ≤ 0.3 µM | 
CN1CCc2cccc3c2[C@H]1Cc1ccc(O)c(O)c1-3 [r(-)-apomorphine] | 9 µM |  |  |  | ≤ 0.3 µM | 9 µM |  |  |  | 9 µM
C/C(=N/NC(=N)N)c1ccc(NC(=O)Nc2ccc(/C(C)=N/NC(=N)N)cc2)cc1 | 9 µM | 3 µM | 9 µM | 3 µM | 9 µM |  | 9 µM |  | 3 µM | 
O=c1c(-c2ccc(O)cc2)coc2cc(O[C@@H]3O[C@H](CO)[C@@H](O)[C@H](O)[C@H]3O)cc(O)c12 [Genistin] | 9 µM |  |  |  |  |  |  | 9 µM |  | 9 µM
COc1cc2ncnc(Nc3cccc(Br)c3)c2cc1OC | 1 µM |  |  | 9 µM | 9 µM |  | 9 µM | 3 µM | 9 µM | ≤ 0.3 µM
O=C1/C(=C\c2ccncc2)CCC/C1=C\c1ccncc1 | 3 µM | 9 µM | 3 µM | 1 µM | 3 µM | 3 µM | 3 µM | 9 µM | 3 µM | 
COc1ccc(-c2cnc(-c3cccc4c3-c3ccccc3C4=O)o2)cc1 | ≤ 0.3 µM |  |  |  | ≤ 0.3 µM | ≤ 0.3 µM |  | ≤ 0.3 µM |  | ≤ 0.3 µM
CCn1c(=O)n([C@H]2CCCN(c3nccc(-c4cc5ccccc5o4)n3)C2)c2ccccc21 | 3 µM |  |  |  |  |  |  |  |  | 9 µM
CC(C)n1c(/C=C/[C@@H](O)C[C@@H](O)CC(=O)O)c(-c2ccc(F)cc2)c2ccccc21 [fluvastatin] | 9 µM | 1 µM | 3 µM | 1 µM | 1 µM | 3 µM | 3 µM | 9 µM | 3 µM | 9 µM
CC(C)c1cnn2c(NCc3ccccc3)cc(NCCCCCCN)nc12 [BS 181 dihydrochloride] | 9 µM |  |  |  |  | 9 µM |  | 9 µM |  | 9 µM
COc1ccc(-c2cc(=O)c3c(O)cc(O)cc3o2)cc1O [Diosmetin] | 9 µM |  |  |  |  | 9 µM |  | 9 µM | 9 µM | 
C[C@@H](Nc1ncnc2[nH]c(-c3ccc(O)cc3)cc12)c1ccccc1 [PKI 166 hydrochloride] | 3 µM |  | 9 µM |  | 3 µM | 9 µM | 9 µM | 3 µM | 9 µM | 3 µM
COc1c(Cl)cc2c([nH]c3cnccc32)c1NC(=O)c1cccnc1C [ML 120B dihydrochloride] | 9 µM | 9 µM | 9 µM |  |  |  | 9 µM |  |  | 
Cc1cc(F)c(Nc2ncnc3cc(OCc4ccccc4)ccc23)cc1O | 9 µM |  |  |  |  | 9 µM |  |  |  | 
C=C1CC[C@@H]2[C@](C)(CO)[C@H](O)CC[C@@]2(C)[C@@H]1C/C=C1/C(=O)OC[C@H]1O [Andrographolide] | 9 µM | 3 µM | 3 µM | 1 µM | 9 µM | 9 µM | 3 µM |  | 3 µM | 
c1cc(-c2cc(C3CCNCC3)[nH]n2)ccn1 | 9 µM |  | 9 µM |  |  |  |  |  |  | 
Cc1cc2c(F)c(Oc3ncnn4cc(OC[C@@H](C)OC(=O)[C@H](C)N)c(C)c34)ccc2[nH]1 [brivanib-alaninate] | 9 µM | 9 µM | 3 µM | 9 µM | 3 µM | 3 µM | 3 µM | 3 µM | 9 µM | 9 µM
C=C1C(=O)O[C@@H]2C=C(C)CCC=C(C)CC[C@@H]12 [Costunolide] | 9 µM | 9 µM | 9 µM | 3 µM | 9 µM | 9 µM | 9 µM | 9 µM |  | 
COc1c(C=O)c(O)cc2c1C(=O)c1ccccc1C2=O [Damnacanthal] |  | 9 µM |  | 9 µM | 3 µM | 9 µM | 9 µM | 9 µM |  | 3 µM
Cc1noc(C)c1Cn1cc(C#N)c2cc(Oc3ccc(NC(=O)[C@@H]4CCCN4)cc3)ccc21 |  |  |  | 9 µM | 9 µM | 9 µM | 9 µM | 9 µM | 9 µM | 9 µM
CCCS(=O)(=O)Nc1ccc(F)c(C(=O)c2c[nH]c3ncc(Cl)cc23)c1F |  | 3 µM | 1 µM | ≤ 0.3 µM | 9 µM |  | 1 µM |  | 9 µM | 1 µM
COc1ccc(CNC(=O)Nc2ncc([N+](=O)[O-])s2)cc1 |  |  |  |  | 9 µM |  |  | 9 µM |  | 9 µM
COc1cc(N2CCC(N)CC2)ccc1Nc1ncc(Cl)c(-c2c[nH]c3ccccc23)n1 |  | 3 µM | 1 µM | 3 µM | 1 µM | 1 µM | 3 µM | ≤ 0.3 µM | 1 µM | 3 µM
COc1cc2ncnc(Nc3ccc(Cl)cc3F)c2cc1OC |  |  |  |  |  |  |  |  |  | 3 µM
CC(C)COCC(CN(Cc1ccccc1)c1ccccc1)N1CCCC1 (stereo not drawn) [bepridil] |  | 9 µM | 9 µM | 9 µM | 9 µM |  | 9 µM | 9 µM | 9 µM | 9 µM
O=C(O)C[C@H](O)C[C@H](O)/C=C/c1c(C2CC2)nc2ccccc2c1-c1ccc(F)cc1 [Pitavastatin calcium] |  | 1 µM | 1 µM | 1 µM | ≤ 0.3 µM | 1 µM | 1 µM | 1 µM | 1 µM | 9 µM

SMILES | lowest phenotypically active concentration [1] | lowest phenotypically active concentration [2] | lowest phenotypically active concentration [3] | lowest phenotypically active concentration [4] | lowest phenotypically active concentration [5] | lowest phenotypically active concentration [6] | lowest phenotypically active concentration [7] | lowest phenotypically active concentration [8] | lowest phenotypically active concentration [9] | lowest phenotypically active concentration [10]
Cc1cc(Nc2ccc(NC(=O)c3ccc(Nc4ccnc5ccccc45)cc3)cc2)nc(N)n1 |  | 9 µM |  | 1 µM | 1 µM | 3 µM | 3 µM | 3 µM | 3 µM | 9 µM
COc1ccc(CCNCc2ccc(OCc3ccc(Cl)nc3)c(OC)c2)cc1OC [SBE 13 hydrochloride] |  | 9 µM |  |  | 9 µM | 9 µM | 9 µM | 9 µM | 9 µM | 9 µM
N#C/C(=C(/N)Sc1ccc(N)cc1)c1ccccc1C(F)(F)F |  | 3 µM | 3 µM | 9 µM |  |  | 3 µM | 9 µM | 9 µM | 1 µM
Cc1ccc(NC2=CC(=O)c3sc(C)nc3C2=O)cc1 [Ryuvidine] |  | 3 µM |  | 3 µM | 1 µM | 1 µM | 3 µM |  |  | 1 µM
O=C(O)Cc1cccc(OCCCN(Cc2cccc(C(F)(F)F)c2Cl)CC(c2ccccc2)c2ccccc2)c1 [GW 3965 hydrochloride] | 9 µM |  | 9 µM |  |  |  |  |  | 9 µM | 
CCCNCC(O)COc1ccccc1C(=O)CCc1ccccc1 (stereo not drawn) [propafenone] |  | 9 µM |  |  | 3 µM |  |  | 3 µM | 9 µM | 9 µM
NS(=O)(=O)c1nn2cc(-c3ccccc3)nc2s1 |  | 9 µM | 9 µM | 9 µM | 9 µM | 9 µM |  | 9 µM | 9 µM | 9 µM
C[C@]1(O)C[C@@H](c2nc(-c3ccc4ccc(-c5ccccc5)nc4c3)c3c(N)nccn32)C1 [linsitinib] |  | 9 µM | 9 µM | 9 µM | 9 µM |  | 9 µM | 9 µM | 9 µM | 9 µM
C[C@H]1Oc2cc(cnc2N)-c2c(nn(C)c2C#N)CN(C)C(=O)c2ccc(F)cc21 |  | 3 µM | 3 µM | 3 µM |  |  | 3 µM | 9 µM | ≤ 0.3 µM | 3 µM
COc1cc(OC)c2cc(-c3ccncc3)cnc2c1 [DMPQ dihydrochloride] |  |  | 9 µM |  |  |  |  | 9 µM |  | 9 µM
Cc1noc(C)c1-c1ccc2c(c1)nc(CCc1ccc(OCCCN(C)C)cc1)n2CCN1CCOCC1 |  | 9 µM | 9 µM | 9 µM | 9 µM | 9 µM | 9 µM | 9 µM | 9 µM | 9 µM
O=C(O)[C@@H]1[C@H]2C[C@H]3c4[nH]c5ccccc5c4CCN3C[C@@H]2CC[C@@H]1O [Yohimbinic acid monohydrate] |  |  |  |  | 9 µM | 9 µM |  | 9 µM |  | 9 µM
Cn1cc(C2=C(c3ccc(Cl)cc3Cl)C(=O)NC2=O)c2ccccc21 |  |  |  | 1 µM | ≤ 0.3 µM |  | ≤ 0.3 µM | ≤ 0.3 µM |  | ≤ 0.3 µM
COc1ccccc1OCCNCC(O)COc1cccc2[nH]c3ccccc3c12 (stereo not drawn) [Carvedilol] |  | 9 µM | 9 µM | 9 µM | 3 µM | 9 µM | 9 µM | 9 µM | 9 µM | 9 µM
O=S(=O)(c1cccc2cnccc12)N1CCCNCC1 [fasudil] |  | 9 µM | 3 µM | 3 µM | 9 µM | 9 µM | 3 µM |  | 9 µM | 9 µM
CCCCOc1cc(C(=O)NCCN(CC)CC)c2ccccc2n1 [cinchocaine] |  |  |  |  |  |  | 9 µM |  |  | 9 µM
NC(=O)c1cccc(-c2cc(Nc3ccc(OC(F)(F)F)cc3)ncn2)c1 |  |  |  | 9 µM | 9 µM |  |  | 9 µM |  | 9 µM
CSc1ccc2c(c1)N(CCC1CCCCN1C)c1ccccc1S2 (stereo not drawn) [thioridazine] |  | 9 µM | 9 µM | 9 µM | 9 µM | 9 µM | 9 µM | 9 µM | 9 µM | 9 µM
CC(C)OC(=O)c1cc2c(OCC(O)CNC(C)(C)C)cccc2[nH]1 (stereo not drawn) |  | 9 µM |  |  | 9 µM | 9 µM | 3 µM | 9 µM | 9 µM | 9 µM
Clc1ccccc1C(c1ccccc1)(c1ccccc1)n1ccnc1 [Clotrimazole] |  | 9 µM | 9 µM |  | 9 µM |  |  |  |  | 9 µM
Cc1ccc(NC(=O)c2cccc(N(C)C)c2)cc1NC(=O)c1ccc(O)cc1 |  |  |  |  |  |  |  |  |  | 3 µM
CN1[C@@H]2CC[C@H]1C[C@@H](OC(c1ccccc1)c1ccccc1)C2 [benztropine] |  | 9 µM | 9 µM |  | 9 µM | 9 µM | 9 µM |  | 9 µM | 9 µM
CNCCC(Oc1ccc(C(F)(F)F)cc1)c1ccccc1 (stereo not drawn) [fluoxetine] |  |  |  |  | 9 µM |  | 9 µM |  | 3 µM | 9 µM
O=C(NOCC1CC1)c1ccc(F)c(F)c1Nc1ccc(I)cc1Cl |  | ≤ 0.3 µM | 1 µM | ≤ 0.3 µM |  |  | ≤ 0.3 µM |  | ≤ 0.3 µM | ≤ 0.3 µM
CC/C(=C(\CC)c1ccc(O)c(CN(CC)CC)c1)c1ccc(O)c(CN(CC)CC)c1 |  | 1 µM |  | 1 µM | 1 µM | 9 µM | ≤ 0.3 µM | 9 µM | 1 µM | 1 µM
CC(=O)O[C@@H]1C[C@H]2C(C)(C)C(=O)C=C[C@]2(C)[C@H]2CC[C@@]3(C)[C@H](c4ccoc4)OC(=O)[C@H]4O[C@]43[C@@]21C [gedunin] |  |  | 1 µM | 9 µM | 9 µM |  | 3 µM |  | 9 µM | 
CC1=C(/C=C/C(C)=C\C=C\C(C)=C\C(=O)O)C(C)(C)CCC1 [tretinoin] |  | 1 µM | ≤ 0.3 µM | 9 µM | ≤ 0.3 µM | 3 µM |  | 1 µM |  | 
